Results: PubChem BioAssay (NCATS)
Records with an inconclusive call do not appear. The source made the active and inactive calls. Unless noted, calls follow the shape of the dose curve; as a rule, active = well fitted cell-killing curve with a large enough effect; inconclusive = small, poorly fitted or top-dose-only effect; inactive = flat fitted curve, though single readings scatter.

Columns and labels:
[1] = Cell Viability - LYMP2-025 (AID 976);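 also: series mostly up to about 92 µM; plate controls were DMSO only for no effect and tetraoctylammonium bromide control for full effect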
Summary of the method: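 Seed 2500 LYMP2-025 cells/well; 5 hr at 37 C; add compound; 24 hr at 37 C; add CellTiter-Glo; 30 min RT; read luminescence. AC50 from Hill-modelled concentration-response.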

[2] = Cell Viability - LYMP2-002 (AID 977);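 also: series mostly up to about 92 µM; plate controls were DMSO only for no effect and 92 µM tetraoctylammonium bromide for full effect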
Summary of the method: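 Luminescent ATP readout (CellTiter-Glo, 30 min room temperature) after 24 h compound exposure at 37 C of a human lymphoblastoid line, 2500 cells/well. AC50 values derived by standard Hill fitting of qHTS concentration-response data.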

[3] = Cell Viability - LYMP2-006 (AID 978); also: series mostly up to about 92 µM; % is scaled to controls: 0 for no effect and ±100 for the full control effect; nearly all actives have a fitted effect of over 60% in size
Summary of the method: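 qHTS, 1536-well; 2500 cells/well, 5 hr 37 C; cpd 24 hr 37 C; CellTiter-Glo 30 min RT; luminescence. Tetraoctylammonium bromide pos. ctrl. AC50 via Hill eqn.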

[4] = Cell Viability - LYMP2-007 (AID 979);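 also: cells exposed to compound for 24 h before reading; 0% = DMSO only and the negative end = 92 µM tetraoctylammonium bromide; nearly all actives have a fitted effect of over 60% in size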
Summary of the method: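 Luminescent ATP signal (CellTiter-Glo) serves as the viability read-out after 24 hr compound treatment of lymphoblastoid cells in complete medium at 37 C. Concentration-response data were fitted to the Hill equation to give AC50 values.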

[5] = Cell Viability - LYMP2-008 (AID 980); also: % is scaled to controls: 0 for no effect and ±100 for the full control effect; nearly all actives have a fitted effect of over 60% in size
Summary of the method: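 qHTS, human lymphoblastoid line, 2500 cells/well; 5 hr preincubation, 24 hr compound, 37 C. CellTiter-Glo ATP luminescence. AC50 via Hill equation. Tetraoctylammonium bromide positive control.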

[6] = Cell Viability - LYMP2-010 (AID 981); also: % is scaled to controls: 0 for no effect and ±100 for the full control effect; nearly all actives have a fitted effect of over 55% in size
Summary of the method: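 Luminescent ATP signal (CellTiter-Glo) served as the viability read-out. Cells of the human lymphoblastoid line were treated with compound over a concentration range for 24 hours at 37 C, and AC50 values came from Hill-equation modeling.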

[7] = Cell Viability - LYMP2-012 (AID 982);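 also: cellular ATP by luciferase luminescence where a drop means cytotoxicity; cells exposed to compound for one day before reading; 0% = DMSO only and full loss = 92 µM tetraoctylammonium bromide; nearly all actives have a fitted effect of over 55% in size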
[8] = Cell Viability - LYMP2-014 (AID 983);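 also: series mostly up to about 92 µM; plate controls were DMSO only for no effect and 92 µM tetraoctylammonium bromide for full effect; nearly all actives have a fitted effect of over 50% in size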
Summary of the method: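 Luminescent ATP signal (CellTiter-Glo, 30 min at room temperature) serves as the viability read-out after 24 hr compound exposure at 37 C. Cells were seeded at 2500 per well and settled 5 hr beforehand.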

[9] = Cell Viability - LYMP2-016 (AID 984); also: % is scaled to controls: 0 for no effect and ±100 for the full control effect; nearly all actives have a fitted effect of over 55% in size
Summary of the method: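 qHTS, 1536-well: 2500 LYMP2-016 cells/well, 5 hr 37 C, compound added, 24 hr 37 C, CellTiter-Glo 30 min RT, luminescence. Tetraoctylammonium bromide positive control. AC50 via Hill fit.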

[10] = Cell Viability - LYMP2-018 (AID 985);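 also: plate controls were DMSO only for no effect and tetraoctylammonium bromide at 92 µM for full effect; nearly all actives have a fitted effect of over 50% in size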
Summary of the method: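 Luminescent ATP signal (CellTiter-Glo, read after 30 min at room temperature) reports viable cells after 24 hr compound treatment at 37 C. Concentration-response data were fitted to the standard Hill equation for AC50.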

[11] = Cell Viability - LYMP2-020 (AID 986);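 also: series mostly up to about 92 µM; plate controls were DMSO only for no effect and tetraoctylammonium bromide at 92 µM for full effect; nearly all actives have a fitted effect of over 55% in size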
Summary of the method: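 Luminescent ATP signal (CellTiter-Glo, 30 min at room temperature) is the read-out after 24 h compound treatment of lymphoblastoid cells at 37 C. AC50 values come from Hill-equation fits across concentrations.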

[12] = Cell Viability - LYMP2-022 (AID 987)
Summary of the method: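 qHTS: human lymphoblastoid cells 2500/well; 5 hr 37 C; cpd added; 24 hr 37 C; CellTiter-Glo, 30 min RT; luminescence. AC50 via Hill fit; tetraoctylammonium bromide positive ctrl.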

[13] = Cell Viability - LYMP2-024 (AID 988);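 also: plate controls were DMSO only for no effect and 92 µM tetraoctylammonium bromide for full effect; nearly all actives have a fitted effect of over 60% in size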
Summary of the method: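 Steps: seed 2500 cells/well, 5 hr 37 C; add compound, 24 hr 37 C; add CellTiter-Glo, 30 min room temperature; read luminescence. AC50 derived by Hill modelling of concentration-dependent ATP loss.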

[14] = Cell Viability - LYMP2-026 (AID 989); also: % is scaled to controls: 0 for no effect and ±100 for the full control effect; nearly all actives have a fitted effect of over 50% in size
Summary of the method: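 Luminescent ATP signal (CellTiter-Glo, 30 min room temperature) measures viable lymphoblastoid cells after 24 hr compound treatment at 37 C. Decreased ATP reflects acute toxicity; AC50 values come from Hill-equation modeling.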

[15] = Cell Viability - LYMP1-002 - Assay at 24 hr (AID 993); also: % is scaled to controls: 0 for no effect and ±100 for the full control effect
Summary of the method: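 Cells plated 2500/well, 5 hr 37 C; compounds added, 24 hr 37 C; CellTiter-Glo added, 30 min RT; luminescence read. Tetraoctylammonium bromide positive control. Hill-equation AC50.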

[16] = Cell Viability - LYMP1-002 - Assay at 40 hr (AID 994)
Summary of the method: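 Luminescent ATP signal served as the viability readout, with decreases taken as toxicity. Cells were treated with compounds across a concentration range for 40 hours at 37 C, and AC50 values came from standard Hill modeling.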

[17] = qHTS Assay for Identification of Small Molecule Inducers of Hypoxia Response (AID 2120; active = well fitted curve in the direction sought with a large enough effect in the signal ratio, with a control signal flat, not every such curve was filed as active; the % refers to the signal ratio; also: 0% is about no effect)
Summary of the method: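 ME-180 HRE-bla cells plated in Opti-MEM/0.5% dialyzed FBS, rested 4-5 h, then dosed with compound titrations by pin tool. After 17 h at 37 degrees C, CCF4 dye loaded 2.5 h at RT; 460/530 nm ratio gave %Activity and AC50.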

[18] = molecular target: Androgen receptor (Homo sapiens) (UniProt P10275); test: qHTS assay for small molecule agonists of androgen receptor signaling (AID 588515; active = well fitted curve in the direction sought with a large enough effect in the signal ratio, with a control signal flat; the % refers to the signal ratio; also: % is scaled to controls: 0 for no effect and ±100 for the full control effect); details: AR-UAS-bla HEK293, beta-lactamase ratio, agonist 16 h; active compounds read high
Chain of Androgen receptor (Homo sapiens) (P10275 whole entry, looked up): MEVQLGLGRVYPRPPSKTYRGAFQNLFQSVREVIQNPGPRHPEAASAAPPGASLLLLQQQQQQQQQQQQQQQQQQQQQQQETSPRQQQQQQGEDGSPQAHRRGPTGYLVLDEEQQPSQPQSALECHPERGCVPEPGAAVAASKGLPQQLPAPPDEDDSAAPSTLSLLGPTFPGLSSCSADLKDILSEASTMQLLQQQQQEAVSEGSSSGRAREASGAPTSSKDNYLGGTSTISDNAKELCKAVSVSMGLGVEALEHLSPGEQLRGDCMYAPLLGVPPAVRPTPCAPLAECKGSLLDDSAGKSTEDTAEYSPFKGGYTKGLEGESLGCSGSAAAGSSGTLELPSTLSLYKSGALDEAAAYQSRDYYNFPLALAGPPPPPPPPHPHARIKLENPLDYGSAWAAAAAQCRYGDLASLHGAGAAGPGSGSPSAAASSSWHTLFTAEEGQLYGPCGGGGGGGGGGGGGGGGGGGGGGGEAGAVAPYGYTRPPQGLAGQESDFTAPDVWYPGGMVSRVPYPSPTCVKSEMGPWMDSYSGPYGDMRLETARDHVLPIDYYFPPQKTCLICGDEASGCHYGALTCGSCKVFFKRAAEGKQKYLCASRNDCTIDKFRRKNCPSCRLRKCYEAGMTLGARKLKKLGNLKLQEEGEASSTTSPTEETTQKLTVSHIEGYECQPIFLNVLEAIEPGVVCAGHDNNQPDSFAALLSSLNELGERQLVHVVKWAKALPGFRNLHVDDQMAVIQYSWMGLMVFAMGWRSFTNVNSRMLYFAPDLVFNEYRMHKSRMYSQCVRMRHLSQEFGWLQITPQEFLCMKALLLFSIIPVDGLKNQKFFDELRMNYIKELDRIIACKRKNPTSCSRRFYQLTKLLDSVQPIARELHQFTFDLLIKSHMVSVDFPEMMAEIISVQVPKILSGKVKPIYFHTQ
Summary of the method: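 EC50 and efficacy came from Hill fits of titrations (up to 92 uM) normalized to 30 nM R1881 as 100% and DMSO as 0%. Compound exposure was 16 h at 37 C on AR-UAS-bla HEK293 cells, with a 405/460/530 nm CCF4 fluorescence read.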

CCC(C)=O
inactive: Potency [1] | Potency [2] | Potency [3] | Potency [4] | Potency [5] | Potency [6] | Potency [7] | Potency [8] | Potency [9] | Potency [10] | Potency [11] | Potency [12] | Potency [13] | outcome [14] | Potency [15] | Potency [16] | outcome [17]

COC(=O)c1ccccc1
inactive: Potency [1] | Potency [2] | Potency [3] | Potency [4] | Potency [5] | Potency [6] | Potency [7] | Potency [8] | Potency [9] | Potency [10] | Potency [11] | Potency [12] | Potency [13] | outcome [14] | Potency [15] | Potency [16] | outcome [17]

Nc1ccccc1S(=O)(=O)O
inactive: Potency [1] | Potency [2] | Potency [3] | Potency [4] | Potency [5] | Potency [6] | Potency [7] | Potency [8] | Potency [9] | Potency [10] | Potency [11] | Potency [12] | Potency [13] | outcome [14] | Potency [15] | Potency [16] | outcome [17]

Clc1ccccn1
inactive: Potency [1] | Potency [2] | Potency [3] | Potency [4] | Potency [5] | Potency [6] | Potency [7] | Potency [8] | Potency [9] | Potency [10] | Potency [11] | Potency [12] | Potency [13] | outcome [14] | Potency [15] | outcome [17]

c1ccc(Oc2ccccc2)cc1
inactive: Potency [1] | Potency [2] | Potency [3] | Potency [4] | Potency [5] | Potency [6] | Potency [7] | Potency [8] | Potency [9] | Potency [10] | Potency [11] | Potency [12] | Potency [13] | outcome [14] | Potency [15] | Potency [16] | outcome [17]

CC/C=C1/OC(=O)c2ccccc21
inactive: Potency [1] | Potency [2] | Potency [3] | Potency [4] | Potency [6] | Potency [7] | Potency [8] | Potency [9] | Potency [10] | Potency [11] | Potency [12] | Potency [13] | outcome [14] | Potency [16] | outcome [17] | activation [18] 15.6%

Clc1ccc(Cl)c(Cl)c1Cl
inactive: Potency [1] | Potency [2] | Potency [3] | Potency [4] | Potency [5] | Potency [6] | Potency [7] | Potency [8] | Potency [9] | Potency [10] | Potency [11] | Potency [12] | Potency [13] | outcome [14] | Potency [15] | Potency [16] | outcome [17]

O=[N+]([O-])c1ccccc1CCO
inactive: Potency [1] | Potency [2] | Potency [3] | Potency [4] | Potency [5] | Potency [6] | Potency [7] | Potency [8] | Potency [9] | Potency [10] | Potency [11] | Potency [12] | Potency [13] | outcome [14] | Potency [15] | Potency [16] | outcome [17]

O=C(O)c1ccccc1[N+](=O)[O-]
inactive: Potency [1] | Potency [2] | Potency [3] | Potency [4] | Potency [5] | Potency [6] | Potency [7] | Potency [8] | Potency [9] | Potency [10] | Potency [11] | Potency [12] | Potency [13] | outcome [14] | Potency [15] | Potency [16] | outcome [17]

CCN(C(=O)N(CC)c1ccccc1)c1ccccc1
inactive: Potency [1] | Potency [2] | Potency [3] | Potency [4] | Potency [5] | Potency [6] | Potency [7] | Potency [8] | Potency [9] | Potency [10] | Potency [11] | Potency [12] | Potency [13] | outcome [14] | Potency [15] | Potency [16] | outcome [17]

O=CNc1ccccc1
inactive: Potency [1] | Potency [2] | Potency [3] | Potency [4] | Potency [5] | Potency [6] | Potency [7] | Potency [8] | Potency [9] | Potency [10] | Potency [11] | Potency [12] | Potency [13] | outcome [14] | Potency [15] | Potency [16] | outcome [17]

CC(=O)OCCC(C)C
inactive: Potency [1] | Potency [2] | Potency [3] | Potency [4] | Potency [5] | Potency [6] | Potency [7] | Potency [8] | Potency [9] | Potency [10] | Potency [11] | Potency [12] | Potency [13] | outcome [14] | Potency [15] | outcome [17]

COc1ccccc1[N+](=O)[O-]
inactive: Potency [1] | Potency [2] | Potency [3] | Potency [4] | Potency [5] | Potency [6] | Potency [7] | Potency [8] | Potency [9] | Potency [10] | Potency [11] | Potency [12] | Potency [13] | outcome [14] | Potency [15] | Potency [16] | outcome [17]

CCCC=O
inactive: Potency [1] | Potency [2] | Potency [3] | Potency [4] | Potency [5] | Potency [6] | Potency [7] | Potency [8] | Potency [9] | Potency [10] | Potency [11] | Potency [12] | Potency [13] | outcome [14] | Potency [15] | Potency [16] | outcome [17]

O=C(O)/C=C/C(=O)O
inactive: Potency [1] | Potency [2] | Potency [3] | Potency [4] | Potency [5] | Potency [6] | Potency [7] | Potency [8] | Potency [9] | Potency [10] | Potency [11] | Potency [12] | Potency [13] | outcome [14] | Potency [15] | Potency [16] | outcome [17]

C1CCCC1
inactive: Potency [1] | Potency [2] | Potency [3] | Potency [4] | Potency [5] | Potency [6] | Potency [7] | Potency [8] | Potency [9] | Potency [10] | Potency [11] | Potency [12] | Potency [13] | outcome [14] | Potency [15] | Potency [16] | outcome [17]

CC(C=O)Cc1ccc(C(C)(C)C)cc1 (stereo not drawn)
inactive: Potency [1] | Potency [2] | Potency [3] | Potency [5] | Potency [6] | Potency [7] | Potency [8] | Potency [9] | Potency [10] | Potency [11] | Potency [12] | Potency [13] | outcome [14] | Potency [15] | Potency [16] | outcome [17] | activation [18] 8.05%

CCCCOCCOCCSC#N
inactive: Potency [1] | Potency [2] | Potency [3] | Potency [4] | Potency [5] | Potency [6] | Potency [7] | Potency [8] | Potency [9] | Potency [10] | Potency [11] | Potency [12] | Potency [13] | outcome [14] | Potency [15] | Potency [16] | outcome [17]
